Experimental data reported in PubChem BioAssay AID1224854 (National Center for Advancing Translational Sciences (NCATS), 2016).
Records with an inconclusive call do not appear. Where a call stands in place of a potency, no number is given. Activity calls are given as the source filed them. Calls come from the whole dose curve; as a rule, active = well fitted activation curve with a large enough effect; inconclusive = small, poorly fitted or top-dose-only effect; inactive = flat fitted curve, though single readings scatter.

Assay: Cell viability assay for measurement of the protective activity of small molecules against cell death caused by Zika virus infection in human astrocytoma cells
Conditions: SNB-19 Zika virus cytoprotection, ATP luminescence, 72 h; series mostly up to 46.1 µM
Outline: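 SNB-19 astrocytoma cells pre-treated with compounds for 1 h, then infected with ZIKV at 2 FFU/cell and incubated 72 h at 37 C. Viability read as ATP luminescence; percent inhibition of virus-induced viability loss calculated.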
With CC=CC[C@@H](C)C(=O)[C@H]1C(=O)N[C@@H](C(C)C)C(=O)N(C)CC(=O)N(C)[C@@H](CC(C)C)C(=O)N[C@@H](C(C)C)C(=O)N(C)[C@@H](CC(C)C)C(=O)N[C@@H](C)C(=O)N[C@H](C)C(=O)N(C)[C@@H](CC(C)C)C(=O)N(C)[C@@H](CC(C)C)C(=O)N(C)[C@@H](C(C)C)C(=O)N1C the Potency was “inactive”.
With CCC(C(=O)O)c1ccc(N2Cc3ccccc3C2=O)cc1 (configuration not stated) the Potency was “inactive”.
With C/C(=N\O)c1ccc(OCC(=O)N2CCCCC2)cc1 the Potency was “inactive”.
With O=C1C[C@@H](c2ccc(O)cc2)Oc2cc(O)cc(O)c21 the Potency was “inactive”.
For N[C@H](CSC(c1ccccc1)(c1ccccc1)c1ccccc1)C(=O)O, the Potency was “inactive”.
For Nc1ncnc2c1ncn2[C@@H]1O[C@@H](CO)[C@H](O)[C@H]1O, the Potency was “inactive”.
For CC1(C)Cc2c(sc(NC(=S)NC(=O)c3ccccc3)c2C(=O)O)CO1, the Potency was “inactive”.
For O=C1c2ccccc2C(=O)c2c1ccc(O)c2O, the Potency was “inactive”.
In the case of CCCCCCOc1ccccc1C(N)=O, the Potency is reported as “inactive”.
For CCC(C)SSc1ncc[nH]1 (configuration not stated), the Potency was 24.5 µM (active).
In the case of Nc1nc2ccc([N+](=O)[O-])cc2s1, the Potency is reported as “inactive”.
In the case of Cc1cc(O)c2ccccc2c1O, the Potency is reported as “inactive”.
With O=C(O)c1cccc(-c2noc(-c3ccccc3F)n2)c1 the Potency was “inactive”.
For O=C(O)c1cc([N+](=O)[O-])ccc1NCCCc1ccccc1, the Potency was “inactive”.
In the case of CS(=O)(=O)c1ccc(-c2cn3ccccc3n2)cc1, the Potency is reported as “inactive”.
For O=C(O)CCC(=O)c1ccc(-c2ccccc2)cc1, the Potency was “inactive”.
In the case of COc1cc2nc(-c3ccc(N4CCN(C)CC4)cc3)nc(NCCN3CCOCC3)c2cc1OC, the Potency is reported as 1.95 µM (active).
With C[C@H](NC(=O)C(=O)Nc1ccccc1C(C)(C)C)C(=O)N[C@@H](CC(=O)O)C(=O)COc1c(F)c(F)cc(F)c1F the Potency was 0.489 µM (active).
In the case of COc1ccc(-c2cc(=O)c3c(O)cc(O)cc3o2)cc1O, the Potency is reported as “inactive”.
For O=C(c1ccccc1)c1ccc2n1CCC2C(=O)O (configuration not stated), the Potency was “inactive”.
For COc1ccc(C=CC(=O)Nc2ccccc2C(=O)O)cc1OC, the Potency was “inactive”.
For N#CC1(c2ccc(NC(=O)c3cccnc3NCc3ccncc3)cc2)CCCC1, the Potency was “inactive”.
With CN(C)c1ccc(C(=C2C=CC(=[N+](C)C)C=C2)c2ccccc2)cc1 the Potency was “inactive”.
With C=C1C(=O)[C@@]23C(CC[C@@H]1[C@H]2O)[C@@]12CO[C@]3(O)[C@@H](O)[C@@H]1C(C)(C)CC[C@@H]2O (some centres not stated) the Potency was “inactive”.
For Nc1ccc(-c2ccc3ccccc3n2)cc1, the Potency was “inactive”.
In the case of CC(O)=C(C#N)C(=O)Nc1ccc(C(F)(F)F)cc1, the Potency is reported as “inactive”.
In the case of Cc1cccc(C#Cc2ccccc2)n1, the Potency is reported as “inactive”.
In the case of O=C(OCc1ccccc1)c1ccc(O)cc1, the Potency is reported as “inactive”.
In the case of CC(=NNC(=S)N1CCC1)c1ccccn1, the Potency is reported as 0.69 µM (active).
With CCCS(=O)c1ccc2nc(NC(=O)OC)[nH]c2c1 (configuration not stated) the Potency was “inactive”.
With CO[C@H]1C(=O)[C@]2(C)[C@@H](OC)C[C@H]3OC[C@@]3(OC(C)=O)[C@H]2[C@H](OC(=O)c2ccccc2)[C@]2(O)C[C@H](OC(=O)[C@H](O)[C@@H](NC(=O)OC(C)(C)C)c3ccccc3)C(C)=C1C2(C)C the Potency was “inactive”.
For COc1ccc(-c2coc3cc(O)ccc3c2=O)cc1, the Potency was “inactive”.
For O=c1c(-c2ccc(O)cc2)coc2cc(OC3O[C@H](CO)[C@H](O)[C@H](O)[C@H]3O)cc(O)c12 (some centres not stated), the Potency was “inactive”.
For C[C@@H]1CCN(C(=O)CC#N)C[C@H]1N(C)c1ncnc2[nH]ccc12, the Potency was “inactive”.
In the case of O=C(C=CC=Cc1ccc2c(c1)OCO2)N1CCCCC1, the Potency is reported as “inactive”.
For Cc1c(NC(=O)c2ccc(C(C)(C)C)cc2)cccc1-c1cn(C)c(=O)c(Nc2ccc(C(=O)N3CCOCC3)cc2)n1, the Potency was 21.8 µM (active).
With O=C(CS)Nc1ccccc1 the Potency was “inactive”.
